Rows were chosen to be rich in hits. Some 1.4% of all compounds tested hit in one or more screens of this group.
KCNH2 3.1 inh = qHTS for Inhibitors of KCHN2 3.1: Mutant qHTS | Potassium voltage-gated channel subfamily H member 2, brain isoform KCNH2 3.1 (human) | AID 720553, 2013 | 0.95% of 340,000 active | U2OS KCNH2 3.1, thallium flux FluxOr; hits give low values | activity change, % (tested at about 1.8 µM);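 active means maximum activity change below -70%; inconclusive means maximum activity change from -70% to -50%; inactive means maximum activity change above -50%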;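 further: thallium influx rate constant from kinetic fluorescence after stimulation buffer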
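Steps: virus added to U2OS suspension (4 h, RT, dark); medium with 10% FBS added, cells plated, 37 C overnight; FluxOr/Red40 loading buffer 45 min RT; stimulation buffer, 2 min kinetic read; rate constant normalized.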
hERG WT inh = qHTS for Inhibitors of KCHN2 3.1: Wildtype qHTS. Voltage-gated inwardly rectifying potassium channel KCNH2 (Homo sapiens), Q12809. U2OS, BacMam KCNH2, thallium flux FluxOr; hits give low values. activity change, % at 1.84 µM. 0.37% of 340,000 active. AID 720551, 2013;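 active means maximum activity change below -70%; inconclusive means maximum activity change between -70% and -50%; inactive means maximum activity change above -50%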
Target sequence (Q12809 whole entry, looked up): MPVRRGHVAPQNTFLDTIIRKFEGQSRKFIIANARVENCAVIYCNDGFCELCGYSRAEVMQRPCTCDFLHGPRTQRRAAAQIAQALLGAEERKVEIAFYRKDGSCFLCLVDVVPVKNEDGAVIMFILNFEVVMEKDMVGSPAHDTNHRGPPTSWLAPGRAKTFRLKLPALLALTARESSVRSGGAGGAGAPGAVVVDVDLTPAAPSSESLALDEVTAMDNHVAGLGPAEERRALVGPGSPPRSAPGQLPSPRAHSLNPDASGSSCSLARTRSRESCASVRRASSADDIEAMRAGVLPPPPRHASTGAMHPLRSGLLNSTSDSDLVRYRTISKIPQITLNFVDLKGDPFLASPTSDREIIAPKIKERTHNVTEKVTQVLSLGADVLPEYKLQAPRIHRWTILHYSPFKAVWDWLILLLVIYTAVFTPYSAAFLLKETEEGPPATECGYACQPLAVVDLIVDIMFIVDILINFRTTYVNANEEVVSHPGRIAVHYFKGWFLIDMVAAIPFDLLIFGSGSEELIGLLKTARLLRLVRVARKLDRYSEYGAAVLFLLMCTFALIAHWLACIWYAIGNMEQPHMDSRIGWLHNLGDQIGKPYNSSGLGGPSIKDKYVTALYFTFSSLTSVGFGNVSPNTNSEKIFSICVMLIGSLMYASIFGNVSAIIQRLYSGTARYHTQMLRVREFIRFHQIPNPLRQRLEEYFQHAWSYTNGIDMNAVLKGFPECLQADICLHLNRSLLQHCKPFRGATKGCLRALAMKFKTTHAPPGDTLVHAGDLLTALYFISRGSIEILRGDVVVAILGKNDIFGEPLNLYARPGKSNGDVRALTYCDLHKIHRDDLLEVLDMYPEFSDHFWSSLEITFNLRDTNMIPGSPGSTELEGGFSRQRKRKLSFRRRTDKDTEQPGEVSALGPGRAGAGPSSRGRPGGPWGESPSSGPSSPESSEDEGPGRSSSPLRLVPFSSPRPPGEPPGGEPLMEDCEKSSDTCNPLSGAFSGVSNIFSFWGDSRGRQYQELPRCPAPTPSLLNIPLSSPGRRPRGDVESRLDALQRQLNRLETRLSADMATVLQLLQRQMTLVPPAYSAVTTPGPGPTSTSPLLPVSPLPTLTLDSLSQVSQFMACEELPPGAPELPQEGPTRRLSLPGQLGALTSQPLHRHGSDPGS
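U2OS cells transduced with wild-type KCNH2 virus are loaded with FluxOr dye for 45 min, and thallium flux is measured in kinetic reads before and after stimulation buffer. Rate constants are normalized to DMSO controls.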
p53 reactivation = qHTS assay for re-activators of p53 using a Luc reporter | H1299 p53-A138V BP100-luciferase reporter, luminescence, 24 h | Potency, µM (series often up to 92.2 µM), hits mostly activators | 0.063% of 320,000 active; further: nearly all actives have a fitted effect of over 45% in size
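H1299 (p53-null), stable ts p53-A138V + BP100-Luc; 1000 cells/well, Opti-MEM/10% FBS; cpd 4 pt, 1:5; 24 h, 37 deg C, 5% CO2; detection reagent 10 min RT; luminescence.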
Mm-Cpn inhibitor = Inhibitors of TCP-1 ring complex (TRiC) of Methanococcus maripaludis (MmCpn): qHTS | purified Mm-Cpn ATPase, ADP Transcreener TR-FRET | Potency, µM (titrated, usually from 76.9 µM), usual class: inhibitors | AID 504842, 2011 | 0.031% of 330,000 active | Chaperonin Mm-Cpn (Methanococcus maripaludis); further: nearly all actives have a fitted effect of over 80% in size
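Quantitative HTS used 25 nM Mm-CPN and 10 uM ATP in magnesium/KCl Tris buffer, pH 7.4, with 1 mM DTT. Hydrolysis ran 30 min at 37°C; ADP was read by HTRF.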
ASM inhibitor = Inhibitors of Secretory Acid Sphingomyelinase (S-ASM): qHTS; Sphingomyelin phosphodiesterase (Homo sapiens), P17405; placental ASM, HMU-PC fluorogenic substrate, 60 min; Potency, µM (top dose mostly 57.5 µM), usual class: inhibitors; 0.006% of 340,000 active
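HMU-PC0 cleavage (9 uM final) by human placental ASM, 60 min at 37 °C following 10 min compound exposure at RT; stopped at pH 10, fluorescence Ex 386/Em 447 nm.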
uPA surface inh = qHTS for Inhibitors of Cell Surface uPA Generation. cell surface uPA generation assay, qHTS. Potency, µM (highest dose often 38.3 µM), most hits filed as inhibitors. 0.31% of 330,000 active. AID 540303, 2011; active means well fitted inhibition curve with a large enough effect; inconclusive means small, poorly fitted or top-dose-only effect; inactive means no such curve, though single readings can be large or run the other way; tested in mouse RAW 264.7 cells; further: nearly all actives have a fitted effect of over 55% in size
A number is an active result; 0 = inactive; ? = inconclusive; - = no result shown; ! = not active in a repeat. Unless noted, the call rests on the fitted dose curve; in most records, active means well fitted curve in the direction sought with a large enough effect; inconclusive means small, poorly fitted or top-dose-only effect, or another doubt; inactive means no such curve, though single readings can be large; an effect the other way counts as inactive or inconclusive.

SMILES	KCNH2 3.1 inh	hERG WT inh	p53 reactivation	Mm-Cpn inhibitor	ASM inhibitor	uPA surface inh
COC(=O)c1oc2ccccc2c1NC(=O)/C=C/C(=O)O	-74	0	0	0	0	0
O=C(c1ccccc1F)N1CCN(c2ccc([N+](=O)[O-])c3cccnc23)CC1	0	-243	0	0	0	0
O=C(Nc1cccc(Cl)c1)c1nc[nH]c1C(=O)Nc1ccccc1F	0	-71	-	-	-	-
C[C@@H]1CN([C@@H](C)CO)C(=O)CCCn2nncc2CO[C@@H]1CN(C)C(=O)Nc1ccc(C(C)(C)C)cc1	0	0	-	-	-	-
CCCCCCCCCCOC(=O)Cn1c(COc2ccccc2)[n+](C)c2ccccc21	0	0	0	0	?	0
CC1=C(C#N)C(=O)NC1(C)O (stereo not given)	0	0	-	-	-	-
COc1ccc(-c2n[nH]c3c2CN(C(=O)c2ccc(OC)c(OC)c2)CC3)cc1	0	0	0	0	0	3.2µM
Cc1cc(Nc2cccc(Cl)c2Cl)n2ncnc2n1	0	-222	0	0	0	0
COc1cccc2c1nc(C)c1cc(C)oc12	0	0	?	0	0	0
Cc1ccc(CNC(=S)Nc2ccc(NS(=O)(=O)c3ccc(C)cc3)cc2)cc1	0	0	0	0	0	0
CCCCN(C(=O)c1ccc(-c2ccc(Cl)cc2)o1)c1c(N)n(CCC)c(=O)[nH]c1=O	0	0	0	0	0	0
CCOc1ccc(C(=O)NC(=S)N2CCN(c3ccc(C(F)(F)F)cc3[N+](=O)[O-])CC2)cc1	-70	?	0	0	0	0
O=C(Nc1nnc(CC(c2ccccc2)c2ccccc2)s1)c1ccco1	0	0	0	0	0	0
COc1ccc(-n2nc3ccc(N)cc3n2)cc1	0	0	-	-	-	-
CCOC(=O)C1(CCc2ccccc2)CCN(Cc2ccccn2)CC1	-74	0	0	0	0	0
N#Cc1ccc(Cl)cc1NC(=O)CN1C(=O)C(=O)N(CCC2=CCCCC2)C1=O	0	0	-	-	-	-
CCOC(=O)c1ccc(N/C=C/C(=O)c2ccco2)cc1	0	0	0	0	0	?
CN(Cc1ccc(F)cc1)C(=O)c1cccc(S(=O)(=O)N2CCN(Cc3ccccc3)CC2)c1	0	0	0	0	0	0
CCN1CCN(C(=O)CCc2nnc(CCc3ccccc3OC)o2)[C@@H](C)C1=O	0	0	0	0	0	0
CCOc1ccc2cc(S(=O)(=O)n3ccnc3C)ccc2c1	0	0	0	0	0	0
N#CCC(=O)Nc1ccc(C(=O)OCC(=O)c2ccc3c(c2)OCO3)cc1	0	0	0	45µM	0	0
CCOc1ccc(/C=N/NC(=O)c2[nH]ncc2Br)c(O)c1	-77	0	?	0	0	0
CCCCCCN1C=CC=C/C1=C/C=C(C#N)C#N	0	-123	0	0	0	0
CCOc1ccc(CN2CCN(Cc3nc(C(C)C)cs3)CC2CCO)cc1 (stereo not given)	-96	-	0	0	0	0
CC(C)CCN1CCN(Cc2cccn2-c2nccs2)CC1CCO (stereo not given)	0	0	0	0	0	0
SMILES	KCNH2 3.1 inh	hERG WT inh	p53 reactivation	Mm-Cpn inhibitor	ASM inhibitor	uPA surface inh
CCN1/C(=C\c2ccc3cc(C)ccc3[n+]2CC)Sc2cc(C)c(C)cc21	0	-126	0	?	0	?
COCCNC(=S)N1CCC(C(=O)c2ccc(Cl)cc2)CC1	0	0	-	-	-	-
C=CCN(C(=O)c1csnn1)C(C(=O)NC1CCCC1)c1ccccc1 (stereo not given)	0	0	0	0	0	0
O=C(NCCS(=O)(=O)N1CCN(c2ccccc2)CC1)c1ccc(Br)o1	0	0	0	0	0	0
COc1ccc(/C=C/C(=O)O)cc1	0	0	0	0	0	0
Cc1cc(C)cc(NC(=S)N2CCC(NC(=O)C3CC3)CC2)c1	0	-95	0	0	0	0
Cc1cccc(NC(=O)C(C)OC(=O)CNC(=O)C2CCCCC2)c1 (stereo not given)	0	-144	-	-	-	-
COc1cccc(CN2CCC(n3nccc3NC(=O)CCCc3ccccc3)CC2)c1O	0	0	0	0	0	0
O=C(OCC(=O)N1CCOCC1)c1cncc(Br)c1	0	0	-	-	-	-
COc1ccc(Nc2nc(N3CCCCC3)c3ccccc3n2)cc1	0	0	0	0	0	0
O=c1c2ccccc2sc2ccc(C#CC3(O)CCCCC3)cc12	-	-	-	-	0	2.5µM
O=C1/C(=C/N(C(=O)c2ccco2)c2ccc(Cl)cc2)Sc2ccccc21	0	0	28µM	0	0	0
CN(CCc1ccccc1)C(=O)CC1C(=O)NCCN1Cc1ccccn1 (stereo not given)	0	0	-	-	-	-
CCN(CCCNC(=O)Cn1ncc2c(=O)oc3ccccc3c21)c1cccc(C)c1	-180	-165	0	?	0	0
c1ccc(COc2ncnc3c2ncn3CCCNCc2cccs2)cc1	0	0	-	-	-	-
COC(=O)CNC(c1ccccc1)c1cc(Br)ccc1NC(=O)CCN1CCOCC1 (stereo not given)	0	0	0	0	0	?
Cc1c(Cl)cccc1NC(=S)C(=C([O-])c1ccc(Cl)s1)[n+]1ccccc1	0	0	-	-	0	0
Cc1cccc(C)c1OCCNC(=O)c1ccc2ccccc2n1	-89	0	0	0	0	0
O=C(N/N=C/c1ccccc1O)C1CC(=O)N(c2ccc(Cl)cc2)C1 (stereo not given)	0	0	32µM	0	0	?
O=c1nc(-c2ccccc2)cc(C(F)(F)F)[nH]1	0	0	0	0	0	0
C[C@H](O)[C@@H]1CN2CCc3c([nH]c4ccc(-c5ccc6c(c5)OCO6)cc34)[C@@H]2C[C@@H]1N(C)C(=O)NC1CCCCC1	0	?	-	-	-	-

Bioassay records from PubChem.
